Source: PubChem BioAssay (NCATS)
Results filed as inconclusive are left out. The source made the active and inactive calls. Calls follow the shape of the dose curve; as a rule, active = well fitted curve in the direction sought with a large enough effect; inconclusive = small, poorly fitted or top-dose-only effect, or another doubt; inactive = no such curve, though single readings can be large; an effect the other way counts as inactive or inconclusive.

Key:
[1] = qHTS for ATAD5 Agonist screened against the NCATS CANVASS Library (AID 1347367);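 also: luciferase reporter driven by ATAD5 which rises upon DNA damage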
In short: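 HEK293T-ATAD5 luc reporter; 2000 cells/well; 5hr settle; cpd 11-pt qHTS; 16hr 37C 5% CO2 dark; viability by CellTiter-Fluor (AFC fluorescence); then luciferase luminescence, 30min RT.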

[2] = G06 Cancer Cell Toxicity qHTS against the NCATS CANVASS Library (AID 1347368); also: nearly all actives have a fitted effect of over 60% in size
In short: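 ATP luminescence (CellTiterGlo) readout of cytotoxicity. Canine G06 glioma cells, 500/well, 72 hr incubation at 37C with compounds; bortezomib titration served as control.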

[3] = qHTS for ATAD5 Antagonist screened against the NCATS CANVASS Library (AID 1347370);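 also: HEK293T cells carrying an ATAD5 luciferase reporter co-treated with 10 µM 5-fluorouridine; nearly all actives have a fitted effect of over 65% in size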
In short: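 HEK293T-ATAD5 luc reporter, 2000 cells/well; 5hr attach; cpd + 10 uM 5-FUrd; 16hr 37C, 5% CO2. Readouts: CellTiter-Fluor fluorescence (1hr), then Amplite luciferase luminescence (30min RT).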

[4] = J3T Cancer Cell Toxicity qHTS against the NCATS CANVASS Library (AID 1347371); settings: outcome: dose series up to 46.1 µM
In short: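 Dog glioma J3T, 500 cells/well; cpd 11-pt qHTS; 72 hr, 37C/5% CO2; CellTiterGlo ATP luminescence readout.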

[5] = target: Nuclear receptor subfamily 1 group I member 3 (Homo sapiens) (UniProt Q14994); assay: qHTS for Constitutive Androstane Receptor (CAR) Antagonist screened against the NCATS CANVASS Library (AID 1347372);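 also: cells stimulated with 50 nM CITCO agonist so inhibition reflects antagonism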
In short: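 Antagonist mode: compound added alongside 50 nM CITCO to HepG2-hCAR-CYP2B6 reporter cells, 24hr at 37C. Viability by CellTiter-Fluor fluorescence, then CAR-driven luciferase by ONE-Glo luminescence.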

[6] = target: Nuclear receptor subfamily 1 group I member 3 (Homo sapiens) (UniProt Q14994); assay: qHTS for Constitutive Androstane Receptor (CAR) Agonist screened against the NCATS CANVASS Library (AID 1347373);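 also: every well also contained 1.5 µM PK11195 alongside the test compound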
In short: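 Luciferase read-out (ONE-Glo, 30 min RT) of CYP2B6-2.2kb promoter activity in double-stable HepG2-hCAR cells after 24hr compound exposure with 1.5uM PK11195 present; viability measured first by CellTiter-Fluor.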

[7] = qHTS for Hypoxia signaling pathway (HIF-1) antagonists against the NCATS CANVASS Library (AID 1347374); settings: HRE-bla ME-180 cells, HIF-1 beta-lactamase reporter, CoCl2; also: potency is read from the fitted curve at half-maximal effect; nearly all actives have a fitted effect of over 60% in size
In short: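 Beta-lactamase reporter under HRE control in ME-180 cells; CoCl2 stimulus (60 uM solution as added), compounds 11-pt qHTS, 17 h 37C. CCF4 dye 2 h RT, 460/530 nm emission. CellTiter-Glo viability in same wells.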

[8] = qHTS for Hypoxia signaling pathway (HIF-1) agonists against the NCATS CANVASS Library (AID 1347375)
In short: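 Read-out: beta-lactamase FRET (CCF4-AM, ex 405, em 460 and 530 nm) after 2 h at room temperature. ME-180 cells stably carrying HRE-bla were treated 17 h at 37C with compounds in an 11-point concentration series.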

[9] = 10-beta competent E. coli microbial cell viability qHTS against the NCATS CANVASS Library (AID 1347376)
In short: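 Luminescence from BacTiter-Glo ATP detection served as the viability read-out; bacteria (0.2 OD) had been incubated overnight at 37C with pin-transferred compounds at 11 concentrations.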

[10] = DH5-alpha competent E. coli microbial cell viability qHTS against the NCATS CANVASS Library (AID 1347377)
In short: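 Luminescent ATP read-out (BacTiter-Glo, 20 min RT) after overnight 37C culture of DH5-alpha E. coli with compounds; daunomycin control at 0.2 nM–9.2 uM final.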

[11] = qHTS for H2AX Agonists against the NCATS CANVASS Library (AID 1347378);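 also: phospho-H2AX S139 level in CHO-K1 lysates by TR-FRET emission ratio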
In short: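 CHO-K1, 1000 cells/well, o/n 37C; cpd several conc, 3 hr 37C, 0.76% DMSO; lyse 30 min RT; cryptate anti-pH2AX(S139) + d2 anti-H2AX, 24 hr RT; HTRF 665/620.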

[12] = qHTS for Inflammasome Signaling Inhibitors: IL-1-beta AlphaLISA screen against the NCATS CANVASS Library (AID 1347379); settings: outcome: dose series up to 57.5 µM;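 also: human THP-1 cells primed with LPS then triggered with ATP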
In short: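 THP-1, 1 hr compound pre-incubation, then LPS 250 ng/mL + ATP 1.25 mM (final); 16 hr total with compound; IL-1B AlphaLISA, ex 680/em 615 nm; 11-point qHTS, up to 57.5 uM final.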

[13] = Inflammasome Signaling qHTS Counterscreen: IL-1-beta AlphaLISA counterscreen against the NCATS CANVASS Library (AID 1347381);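 also: cell-free check with purified IL-1β in medium and no THP-1 cells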
In short: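 Here, no cellular stimulation occurs; compounds in an 11-point series meet 4 pg purified IL-1-beta directly. Bead-based AlphaLISA detection follows (1 h acceptor/antibody, then 30 min donor, dark, room temperature), with excitation at 680 nm.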

[14] = Cytotoxicity qHTS for assessment of Hepg2 cells membrane integrity screened against the NCATS CANVASS Library (AID 1347387)
In short: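 LDH release read by fluorescence (560 nm ex/590 nm em) after CytoTox-ONE addition and 10 min RT; signal tracks lysed cells. HepG2, 2000 cells/well, plated overnight; compound 5 hr, 37C, 5% CO2, final 0.59 nM - 46 uM, 11 points.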

[15] = qHTS for Activators of p53 Stress Response Pathway screened against the NCATS CANVASS Library (AID 1347388)
In short: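 Beta-lactamase reporter driven by p53 response elements in HCT-116 cells, read as the 460 nm/530 nm emission ratio after CCF4 loading, following 16 h of exposure to an 11-point series. Cell viability was measured in the same wells by CellTiter-Glo luminescence.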

[16] = qHTS assay for small molecule disruptors of mitochondrial membrane potential screened against the NCATS CANVASS Library (AID 1347389); also: nearly all actives have a fitted effect of over 60% in size
In short: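 Red/green fluorescence ratio read-out: J-aggregates ex 540/em 590 nm, monomers ex 490/em 535 nm. HepG2, 1 hr compound treatment, then 30 min Mito-MPS dye at 37C. 11-pt qHTS concentration series.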

[17] = Secretion counterscreen for inhibitors of the SERCaMP assay screened against the NCATS CANVASS Library (AID 1347390);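 also: light from luciferase secreted into medium read as a measure of general secretion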
In short: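 SH-SY5Y-GLuc STOP cells; 4 h attach; cpds 0.001 - 77 uM (qHTS, 11 pts), 20 h 37C/5% CO2; coelenterazine in glow buffer; luminescence, 5 s exposure.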

[18] = qHTS for activators of Nrf2/ARE signaling pathway screened against the NCATS CANVASS Library (AID 1347391); also: nearly all actives have a fitted effect of over 60% in size
In short: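 HepG2 ARE-bla; cpd 11-pt qHTS, 16 h 37C/5% CO2; CCF4 substrate 2 h RT; read ex 405 / em 460 + 530 nm. Viability by CellTiter-Glo luminescence, 30 min RT.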

[19] = MCF7 Cancer Cell Toxicity qHTS against the NCATS CANVASS Library (AID 1347369); settings: MCF7 viability, ATP luminescence (CellTiter-Glo), 72 h; at 46 µM (top of the series)
In short: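 Cells seeded at 500/well, then compound pinned. Plates incubated 72 hr at 37C, 5% CO2. CellTiterGlo added; luminescence read.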

[20] = qHTS for Antimalaria activity screened against the NCATS CANVASS Library (AID 1347380);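 also: Plasmodium falciparum strain Dd2 asexual parasites grown in red blood cells; nearly all actives have a fitted effect of over 40% in size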
In short: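 SYBR Green fluorescence (ex 485, em 535 nm) read after saponin/Triton lysis and 18 h further incubation; Dd2 asexual blood-stage parasites, 72 h compound exposure, 11-pt concentration series, 2.5% hematocrit, 0.3% parasitemia.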

Measured: Potency

Nuclear receptor subfamily 1 group I member 3 (Homo sapiens), sequence (Q14994 whole entry, looked up): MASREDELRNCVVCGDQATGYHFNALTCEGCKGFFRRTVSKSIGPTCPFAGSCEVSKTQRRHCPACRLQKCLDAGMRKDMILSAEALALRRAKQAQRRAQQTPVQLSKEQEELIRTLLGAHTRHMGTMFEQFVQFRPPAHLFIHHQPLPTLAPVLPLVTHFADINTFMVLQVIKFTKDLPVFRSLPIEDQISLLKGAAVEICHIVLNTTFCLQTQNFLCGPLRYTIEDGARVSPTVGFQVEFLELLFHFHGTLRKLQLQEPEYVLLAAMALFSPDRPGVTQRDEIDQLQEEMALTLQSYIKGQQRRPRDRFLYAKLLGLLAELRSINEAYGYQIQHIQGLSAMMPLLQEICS

O=C(O)C(O)Cc1ccc(O)c(O)c1 (centres undefined)
inactive: [1] | [2] | [3] | [4] | [5] | [6] | [8] | [9] | [10] | [11] | [12] | [13] | [14] | [15] | [16] | [17] | [18]
active: [7] 8.38 µM

O=c1cc(-c2ccccc2)oc2cc(O)c(O)c(O)c12
inactive: [1] | [2] | [19] | [3] | [4] | [5] | [6] | [8] | [9] | [11] | [12] | [20] | [13] | [14] | [15] | [16] | [17] | [18]

COC(=O)[C@@H]1[C@H]2C[C@H]3c4[nH]c5ccccc5c4CCN3C[C@@H]2CC[C@@H]1O
inactive: [1] | [2] | [19] | [3] | [4] | [5] | [6] | [9] | [10] | [11] | [12] | [20] | [13] | [14] | [15] | [16] | [17] | [18]
